Results published in the supplement of paper PMC8728848.
Shown is part of a subset that was picked to be rich in the strongest signals.

What was measured:
Assay in all cases: glycan array binding signal (z-score within array); higher = stronger binding
Conditions in all cases: glycan notation: IUPAC condensed, linker removed
Fuc(a1-2)Gal(b1-3)GalNAc = target: Fuc(a1-2)Gal(b1-3)GalNAc
How it was run: (§1)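 The Consortium for Functional Glycomics database supplied 3228 glycan arrays, of which those lacking an available protein sequence were dropped. The binding signal, a within-array Z-score, was averaged across arrays of the same protein sequence and across linkers. Negative scores can be read as non-binding.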

[1] = target: Fuc(a1-2)Gal(b1-3)GalNAc(b1-4)[Neu5Ac(a2-3)]Gal(b1-4)Glc
How it was run: as §1

[2] = target: Fuc(a1-2)Gal(b1-3)GlcNAc(b1-3)[Gal(b1-4)GlcNAc(b1-6)]Gal(b1-4)Glc
How it was run: as §1

[3] = target: Fuc(a1-2)Gal(b1-4)[Fuc(a1-3)]GlcNAc(b1-3)Gal(b1-4)[Fuc(a1-3)]GlcNAc
How it was run: as §1

[4] = target: Fuc(a1-2)[Gal(a1-3)]Gal(b1-4)Glc
How it was run: as §1

[5] = target: Fuc(a1-2)[GalNAc(a1-3)]Gal(b1-4)GlcNAc(b1-2)Man(a1-3)[Fuc(a1-2)[GalNAc(a1-3)]Gal(b1-4)GlcNAc(b1-2)Man(a1-6)]Man(b1-4)GlcNAc(b1-4)[Fuc(a1-6)]GlcNAc
How it was run: as §1

[6] = target: Fuc(a1-2)[GalNAc(a1-3)]Gal(b1-4)GlcNAc(b1-3)GalNAc
How it was run: as §1

[7] = target: Fuc(a1-3)[Gal(b1-4)]Glc6S
How it was run: as §1

[8] = target: Fuc(a1-3)[Gal3S(b1-4)]Glc
How it was run: as §1

Gal(a1-3)Gal = target: Gal(a1-3)Gal
How it was run: as §1

[9] = target: Gal(a1-3)[Gal(a1-4)]Gal(b1-4)GlcNAc
How it was run: as §1

[10] = target: Gal(b1-3)GlcNAc(b1-3)Gal(b1-3)GlcNAc
How it was run: as §1

[11] = target: Gal(b1-3)GlcNAc(b1-3)Gal(b1-4)GlcNAc(b1-2)Man(a1-3)[Gal(b1-3)GlcNAc(b1-3)Gal(b1-4)GlcNAc(b1-2)Man(a1-6)]Man(b1-4)GlcNAc(b1-4)GlcNAc
How it was run: as §1

[12] = target: Gal(b1-3)GlcNAc(b1-3)Gal(b1-4)GlcNAc(b1-3)Gal(b1-4)GlcNAc(b1-2)[Gal(b1-3)GlcNAc(b1-3)Gal(b1-4)GlcNAc(b1-3)Gal(b1-4)GlcNAc(b1-6)]Man(a1-6)[Gal(b1-3)GlcNAc(b1-3)Gal(b1-4)GlcNAc(b1-3)Gal(b1-4)GlcNAc(b1-2)Man(a1-3)]Man(b1-4)GlcNAc(b1-4)[Fuc(a1-6)]GlcNAc
How it was run: as §1

[13] = target: Gal(b1-3)[Neu5Ac(a2-6)]GalNAc
How it was run: as §1

Gal(b1-4)GlcNAc(b1-2)Man = target: Gal(b1-4)GlcNAc(b1-2)Man
How it was run: as §1

[14] = target: Gal(b1-4)GlcNAc(b1-2)Man(a1-6)Man(b1-4)GlcNAc(b1-4)GlcNAc
How it was run: as §1

[15] = target: Gal(b1-4)GlcNAc(b1-2)[Gal(b1-4)GlcNAc(b1-4)]Man(a1-3)[Gal(b1-4)GlcNAc(b1-2)[Gal(b1-4)GlcNAc(b1-6)]Man(a1-6)]Man(b1-4)GlcNAc(b1-4)GlcNAc
How it was run: as §1

[16] = target: Gal(b1-4)GlcNAc(b1-2)[Gal(b1-4)GlcNAc(b1-4)]Man(a1-3)[GlcNAc(b1-4)][Gal(b1-4)GlcNAc(b1-2)[Gal(b1-4)GlcNAc(b1-6)]Man(a1-6)]Man(b1-4)GlcNAc(b1-4)GlcNAc
How it was run: as §1

[17] = target: Gal(b1-4)GlcNAc(b1-3)Gal(b1-3)GalNAc
How it was run: as §1

[18] = target: Gal(b1-4)GlcNAc(b1-3)Gal(b1-4)GlcNAc(b1-2)Man(a1-3)[Gal(b1-4)GlcNAc(b1-3)Gal(b1-4)GlcNAc(b1-2)Man(a1-6)]Man(b1-4)GlcNAc(b1-4)GlcNAc
How it was run: as §1

[19] = target: Gal(b1-4)GlcNAc(b1-3)Gal(b1-4)GlcNAc(b1-2)Man(a1-3)[Gal(b1-4)GlcNAc(b1-3)Gal(b1-4)GlcNAc(b1-2)Man(a1-6)]Man(b1-4)GlcNAc(b1-4)[Fuc(a1-6)]GlcNAc
How it was run: as §1

[20] = target: Gal(b1-4)GlcNAc(b1-3)Gal(b1-4)GlcNAc(b1-3)Gal(b1-4)GlcNAc
How it was run: as §1

[21] = target: Gal(b1-4)GlcNAc(b1-3)Gal(b1-4)GlcNAc(b1-3)Gal(b1-4)GlcNAc(b1-2)[Gal(b1-4)GlcNAc(b1-3)Gal(b1-4)GlcNAc(b1-3)Gal(b1-4)GlcNAc(b1-6)]Man(a1-6)[Gal(b1-4)GlcNAc(b1-3)Gal(b1-4)GlcNAc(b1-3)Gal(b1-4)GlcNAc(b1-2)Man(a1-3)]Man(b1-4)GlcNAc(b1-4)[Fuc(a1-6)]GlcNAc
How it was run: as §1

[22] = target: Gal(b1-4)GlcNAc(b1-3)Gal(b1-4)GlcNAc(b1-3)Gal(b1-4)GlcNAc(b1-3)Gal(b1-4)GlcNAc(b1-2)Man(a1-3)[Gal(b1-4)GlcNAc(b1-3)Gal(b1-4)GlcNAc(b1-3)Gal(b1-4)GlcNAc(b1-3)Gal(b1-4)GlcNAc(b1-2)Man(a1-6)]Man(b1-4)GlcNAc(b1-4)GlcNAc
How it was run: as §1

[23] = target: Gal(b1-4)GlcNAc(b1-6)[Gal(b1-4)GlcNAc(b1-3)]GalNAc
How it was run: as §1

[24] = target: Gal3S(b1-4)[Fuc(a1-3)]Glc6S
How it was run: as §1

[25] = target: GlcNAc(a1-4)Gal(b1-3)GlcNAc
How it was run: as §1

B1: Aap brpt (Staphylococcus epidermidis) (protein)
chain: VDGDPITSTEEIPFDKKREFDPNLAPGTEKVVQKGEPGTKTITTPTTKNPLTGEKVGEGEPTEKITKQPVDEIVHYGGEEIKTGHKDEFDPNAPKGSQTTQPGKPGVKNPDTGEVVTPPVDDVTKYGPVDGDPITSTEEIPFDKKREFDPNLAPGTEKVVQKGEPGTKTITTPTTKNPLTGEKVGEGEPTEKITKQPVDEIVHYGGEEIKPGHKDEFDPNAPKGSQEDVPGKPGVKNPDTGEVVTPPVDDVTKYGPVDGDSITSTEEIPFDKKREFDPNLAPGTEKVVQKGEPGTKTITTPTTKNPLTGEKVGEGEPTEKITKQPVDEIVHYGGEQIPQGHKDEFDPNAPVDSKTEVPGKPGVKNPDTGEVVTPPVDDVTKYGPVDGDSITSTEEIPFDKKREFDPNLAPGTEKVVQKGEPGTKTITTPTTKNPLTGEKVGEGKSTEKVTKQPVDEIVEYGPTK
B1 was tested, and the “glycan array binding signal (z-score)” value (Fuc(a1-2)Gal(b1-3)GalNAc) was -1, the “glycan array binding signal (z-score)” value [1] was -0.026 and the “glycan array binding signal (z-score)” value [2] was 0.337. For the same binder, the “glycan array binding signal (z-score)” value [3] was -0.951, the “glycan array binding signal (z-score)” value [4] was -0.658 and the “glycan array binding signal (z-score)” value [5] was 0.323. For the same binder, the “glycan array binding signal (z-score)” value [6] was -2.27, the “glycan array binding signal (z-score)” value [7] was 0.738 and the “glycan array binding signal (z-score)” value [8] was 0.077. The “glycan array binding signal (z-score)” value (Gal(a1-3)Gal) was 2.41, the “glycan array binding signal (z-score)” value [9] was 0.93 and the “glycan array binding signal (z-score)” value [10] was -0.56. The “glycan array binding signal (z-score)” value [11] was -0.969, the “glycan array binding signal (z-score)” value [12] was -0.027 and the “glycan array binding signal (z-score)” value [13] was 0.106. The “glycan array binding signal (z-score)” value (Gal(b1-4)GlcNAc(b1-2)Man) was -0.301, the “glycan array binding signal (z-score)” value [14] was -0.494 and the “glycan array binding signal (z-score)” value [15] was 0.481. For the same binder, the “glycan array binding signal (z-score)” value [16] was -0.768, the “glycan array binding signal (z-score)” value [17] was -0.487 and the “glycan array binding signal (z-score)” value [18] was 3.34. The “glycan array binding signal (z-score)” value [19] was 0.377, the “glycan array binding signal (z-score)” value [20] was 0.054 and the “glycan array binding signal (z-score)” value [21] was 2.44. The “glycan array binding signal (z-score)” value [22] was -0.738, the “glycan array binding signal (z-score)” value [23] was -0.18 and the “glycan array binding signal (z-score)” value [24] was 2.61. For the same binder, the “glycan array binding signal (z-score)” value [25] was -0.124.
